Values joined by “and” are separate entries in the source; they are usually repeats but may differ in a detail not shown here. Equal entries are not always repeated. Among all 350,000 compounds or so, about 6,000 (1.7%) were called active. Roughly 5% stayed inconclusive and do not appear here. Cut-off read from the data, not from the text of the source: active = CPE inhibition above about 20% (passing the limit was not always enough); inconclusive = no clear call, values can overlap the other calls; tested in BHK-21 cells. Many of the other results were omitted from the sample, so actives are more common in it than they were.

The assay in a line: inhibitors of DENV2 cytopathic effect, primary screen, cell-based, plate reader, single concentration (AID 651640).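 Note: 0% = median of neutral control wells and 100% = median of positive control wells.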 Conditions: DENV2-infected cells, cytopathic effect rescue, at 9.99 µM, active compounds read high. For orientation: Damage to the host cells serves as the signal in cytopathic effect assays.
On to `N#C[C@@H]1[C@@H](c2ccc(C#Cc3cccc(F)c3)cc2)[C@@H](CO)N1C(=O)C1CCC1`, for which the CPE inhibition was -2.98% (inactive). As for `COC(=O)[C@]12CCCCC=C1N(Cc1ccc3c(c1)OCO3)C(=O)[C@H](CC(=O)N1CCOCC1)C2`, the figure is 8.62% (inactive); as for `COc1ccc(N(CC(=O)N/N=C/c2cccs2)S(=O)(=O)c2ccc(OC)c(OC)c2)cc1`, 6.81% (inactive); as for `CCC(=O)N1C[C@@H](O)COC[C@H]2O[C@H](CC(=O)NCC3CCCCC3)CC[C@@H]21`, -3.58% (inactive).

As for `CCOc1ccc(Oc2nc(C)cc(OC)n2)nn1`, the CPE inhibition was 71.4% (active).

For `COc1ccc(NC(=O)N(C)C[C@@H]2OCCCC[C@@H](C)Oc3ccc(NC(=O)NC4CCCCC4)cc3C(=O)N([C@H](C)CO)C[C@@H]2C)cc1`, the CPE inhibition was 1.54% (inactive) and 2.7% (inactive). Turning to `Cc1noc(C)c1NC(=O)Nc1cccc2c1O[C@H](CN(C)S(C)(=O)=O)[C@H](C)CN([C@H](C)CO)C2=O`, the CPE inhibition is 6.73% (inactive).

Take `Cc1ccc([C@@H]2CC=C(C(=O)O)[C@H](c3cccc(Cl)c3)N2S(=O)(=O)c2ccc(C)cc2)cc1`: the CPE inhibition was 42.3% (active). Turning to `C[C@H]1CN([C@@H](C)CO)C(=O)c2cc(NC(=O)C3CC3)ccc2O[C@@H]1CN(C)S(=O)(=O)c1cn(C)cn1`, the CPE inhibition was -4.92% (inactive). In the case of `CCCNC(=O)N1CC2(C1)[C@H](c1ccccc1)[C@@H](CO)N2Cc1cccc(Cl)c1`, the CPE inhibition is -0.258% (inactive). As for `COc1ccc(NC(=O)N(C)C[C@H]2Oc3ccc(NS(=O)(=O)c4cccs4)cc3C(=O)N([C@@H](C)CO)C[C@H]2C)cc1`, the figure is -6.98% (inactive); as for `Cc1cccc(C(=O)NC2CCN(CC(=O)Nc3cccc(Cl)c3)CC2)c1`, 39% (active).

On to `O=C(C[C@H]1C=C[C@@H](NC(=O)Nc2cc(F)ccc2F)[C@H](CO)O1)NCCCN1CCOCC1`, for which the CPE inhibition was -8.14% (inactive). On to `C[C@@H]1CCCCO[C@@H](CN(C)C(=O)Cc2ccccc2)[C@H](C)CN([C@@H](C)CO)C(=O)c2cc(NC(=O)Nc3ccc4c(c3)OCO4)ccc2O1`, for which the CPE inhibition is -20.6% (inactive).

Consider `CC(C)C#Cc1ccc2c(c1)O[C@@H](CN(C)Cc1ccncc1)[C@@H](C)CN([C@@H](C)CO)S2(=O)=O`, for which the CPE inhibition is -4.86% (inactive). Under `Cc1ccccc1S(=O)(=O)N1CC(=O)N2[C@H](CO)[C@H](c3ccc(C#CC4CC4)cc3)[C@@H]2C1` stands 5.14% (inactive); under `O=C(C[C@@H]1CC[C@H](NC(=O)C2CCOCC2)[C@@H](CO)O1)Nc1ccccc1`, 6.72% (inactive). In the case of `Cc1[nH]c2ccccc2c1CC(=O)Nc1ccc(Nc2cccnc2)c(-c2cccc(Cl)c2)c1`, the CPE inhibition is -3.53% (inactive). Under `CO[C@@H]1CN(C)C(=O)c2cc(NC(=O)NC3CCCCC3)ccc2OC[C@H](C)N(CC2CC2)C[C@H]1C` stands 5.48% (inactive); under `CCCCN(C)CCCNC(=O)c1cc(-c2cccs2)nc2ccccc12`, 41.4% (active); under `CNC[C@@H]1Oc2cc(C#CC3CCCC3)ccc2S(=O)(=O)N([C@@H](C)CO)C[C@@H]1C`, 3.46% (inactive). Under `O=C(NCC[C@H]1CC[C@@H](NC(=O)C2CCCCC2)[C@@H](CO)O1)c1ccc(F)cc1` stands 50.9% (active); under `C[C@@H]1CN([C@H](C)CO)C(=O)c2cc(-c3cccc(C#N)c3)cnc2O[C@H]1CN(C)C(=O)C1CCC1`, 27.5% (active). Regarding `CCCNC(=O)N1CC2(C1)CN(Cc1cccc(F)c1)[C@@H](CO)c1[nH]c3cc(OC)ccc3c12`, the CPE inhibition is 136% (active). On to `C[C@@H]1CN([C@H](C)CO)C(=O)c2cccc(NS(=O)(=O)c3ccccc3)c2O[C@@H]1CN(C)Cc1ccc(C(=O)O)cc1`, for which the CPE inhibition was -6.23% (inactive).

On to `COc1ccccc1C#Cc1ccc([C@@H]2[C@@H](CO)N(C(=O)C3CC3)[C@H]2C#N)cc1`, for which the CPE inhibition is 1.77% (inactive). As for `C[C@H](CO)N1C[C@H](C)[C@H](CN(C)C)Oc2ncc(/C=C/c3ccccc3)cc2C1=O`, the figure is -2.89% (inactive) and -2.09% (inactive); as for `CCN(CC)S(=O)(=O)c1ccc(Cl)c(NC(=O)c2ccncc2)c1`, 2.11% (inactive); as for `COc1ccc(S(=O)(=O)Nc2cccc3c2O[C@@H](CN(C)C(=O)Nc2cccc4ccccc24)[C@H](C)CN([C@@H](C)CO)C3=O)cc1`, -9.92% (inactive).

As for `O=C(NCCCCc1ccccc1)C1CC(c2ccc([N+](=O)[O-])cc2)=NO1` (configuration not stated), the CPE inhibition is 15.1% (inactive). Regarding `C[C@@H]1CN([C@H](C)CO)S(=O)(=O)c2ccc(-c3ccncc3)cc2O[C@@H]1CN(C)C(=O)CN(C)C`, the CPE inhibition was -2.24% (inactive).

With `CCCNC(=O)C1(C)CCCN(Cc2cccc(C(F)(F)F)c2)C1` (configuration not stated), the CPE inhibition was 10.8% (inactive).

Turning to `O=C(C1CCOCC1)N1CC(=O)N2[C@H](CO)[C@H](c3ccc(C#CC4CCCCC4)cc3)[C@H]2C1`, the CPE inhibition is -10.5% (inactive). For `COc1ccccc1CNC(=O)C[C@H]1CC[C@@H]2[C@H](COC[C@H](O)CN2Cc2ccccc2)O1`, the CPE inhibition is -0.546% (inactive). As for `CCN(CC)S(=O)(=O)c1ccc(OC)c(NC(=O)CCc2c(C)noc2C)c1`, the figure is -4.63% (inactive).

Consider `COCC#Cc1ccc2c(c1)O[C@H](CN(C)C(=O)CN(C)C)[C@@H](C)CN([C@H](C)CO)S2(=O)=O`, for which the CPE inhibition was -5.36% (inactive).

Values taken from PubChem BioAssay AID651640 (Broad Institute, 2012).
